Assay results reported in PubChem BioAssay AID1619 (SRMLSC, 2009).
Out of some 220,000 compounds screened, about 830 (0.38%) were called active.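 The calls were made as follows: active = compound inhibiting the enzyme by more than half at any dose during confirmatory dose-response retesting; inconclusive = strong single-dose inhibitors picked by rank but not retested; inactive = the rest.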 Only a sample is shown. Potency and affinity values are given separately.

target: Leucine aminopeptidase (Plasmodium falciparum (isolate 3D7)) (UniProt Q8IL11); experiment: P. falciparum M17LAP inhibitors, primary screen, biochemical, fluorogenic H-Leu-NHMec substrate, 1536-well (AID 1619); conditions: recombinant M17LAP, H-Leu-NHMec fluorogenic kinetic assay; at 30 µM; hits give high values;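 also: plate controls were full reaction with DMSO carrier for no effect and no enzyme background for full effect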
Sequence (Q8IL11 whole entry, looked up): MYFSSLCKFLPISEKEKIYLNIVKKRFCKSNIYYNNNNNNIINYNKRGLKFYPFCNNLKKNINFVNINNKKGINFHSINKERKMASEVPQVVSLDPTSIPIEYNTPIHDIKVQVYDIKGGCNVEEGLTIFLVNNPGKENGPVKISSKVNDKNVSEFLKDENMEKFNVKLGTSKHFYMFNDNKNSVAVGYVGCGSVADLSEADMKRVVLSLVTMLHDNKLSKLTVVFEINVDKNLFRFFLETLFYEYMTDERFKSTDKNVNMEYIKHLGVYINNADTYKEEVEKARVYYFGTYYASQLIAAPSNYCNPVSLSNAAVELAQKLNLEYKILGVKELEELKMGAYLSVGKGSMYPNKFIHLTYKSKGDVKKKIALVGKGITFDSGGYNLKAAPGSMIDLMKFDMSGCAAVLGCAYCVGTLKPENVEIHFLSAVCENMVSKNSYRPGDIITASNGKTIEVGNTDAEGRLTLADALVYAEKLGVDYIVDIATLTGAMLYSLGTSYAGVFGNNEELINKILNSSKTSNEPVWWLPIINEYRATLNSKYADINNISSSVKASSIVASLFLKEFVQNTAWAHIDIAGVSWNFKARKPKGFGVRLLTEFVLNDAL

inhibition, inactive:
CC(=O)Nc1ccccc1N(CC(O)Cn1c2ccccc2c2ccccc21)S(=O)(=O)c1ccc(C)cc1 (stereo unspecified) 11.1%
CC(=O)CSc1nnc(Cc2ccc3c(c2)OCO3)o1 -2.53%
Cc1ccc(NC(=O)CN2C(=O)N/C(=C/c3ccc(C)s3)C2=O)cc1 -4%
Cc1ccc(NC(=O)CN2C(=O)N/C(=C/c3ccc(C)o3)C2=O)cc1 71.1%
CCn1cc(C(=O)OCC(=O)N2C(C)CCCC2C)c(=O)c2ccc(C)nc21 (stereo unspecified) 0.44%
CCCCSc1nc(O)c(C2OC(=O)c3c2ccc(OC)c3OC)c(=O)n1-c1ccccc1 (stereo unspecified) 32%
CCCCSc1nc(O)c(C2OC(=O)c3c2ccc(OC)c3OC)c(=O)n1C (stereo unspecified) 44.3%
CCSc1nc(O)c(C2OC(=O)c3c2ccc(OC)c3OC)c(=O)n1CC (stereo unspecified) 41.4%
CCCSc1nc(O)c(C2OC(=O)c3c2ccc(OC)c3OC)c(=O)n1-c1ccccc1 (stereo unspecified) 31.4%
CC1=CCC2C(=O)N(c3ccc(Br)cc3C)C(=O)C2C1 (stereo unspecified) -2.62%
COc1cc(C(=O)O)cc(NC(=O)c2cccs2)c1OC 27%
CC(NS(=O)(=O)c1ccccc1)C(c1cccs1)N1CCOCC1 (stereo unspecified) 3.6%
CCOc1ncccc1C(=O)OCC(=O)NCc1ccc2c(c1)OCO2 -8.27%
O=C(COC(=O)c1cccc(S(=O)(=O)N2CCOCC2)c1)Nc1ncc(C(F)(F)F)cc1Cl 4.29%
C/C(CC(=O)Nc1cc(C)ccn1)=N\NC(=O)C(=O)Nc1cccc(C)c1 17.6%
C/C(CC(=O)Nc1cc(C)ccn1)=N\NC(=O)c1cccc(C)c1 36.6%
c1ccc(CSc2ncnc3c2cnn3-c2ccccc2)cc1 6.75%
CC(=O)CSc1ncnc2c1cnn2-c1ccccc1 -3.85%
O=C1N/C(=C/c2cccn2-c2ccccc2)C(=O)N1Cc1ccccc1F 2.46%
O=C(O)c1cccc(-n2cccc2/C=C2\NC(=O)N(Cc3ccc(F)cc3)C2=O)c1 14.1%
COc1ccc(C(=O)OCC(=O)Nc2nc3c(F)c(F)c(F)cc3s2)cc1OC -4.12%
CCOc1ccccc1OCC(=O)Nc1nnc(COC)s1 -14%
COc1cccc(-c2cc(=O)[nH][nH]2)c1 -0.06%
COc1ccc(-c2cc(=O)[nH]c(=O)[nH]2)cc1 6.04%
COc1ccc(-c2cn(-c3cccc(C)c3)c(=O)[nH]2)cc1OC 12.5%
COc1ccc(-c2c[nH]c(=O)[nH]c2=O)cc1OC 7.18%
Cn1nc(-c2ccc(NCCO)c([N+](=O)[O-])c2)c2ccccc2c1=O -6.44%
Cc1nn(-c2ccccn2)c(N)c1N=O 13.8%
O=C(CN1C2=NCCCN2c2ccccc21)c1cccs1 -10.1%
CCN1C(=O)/C(=C/c2cccs2)SC1=Nc1ccc(OC)cc1 -1.72%
COc1ccc(OCC(=O)Nc2cccc(C(=O)Nc3ccccc3C(=O)O)c2)cc1 37%
CC(C)c1ccc(OCC(=O)Nc2cccc(C(=O)Nc3ccccc3C(=O)O)c2)cc1 5.28%
Cc1cc2nc(SC(C)C(=O)O)[nH]c2cc1C (stereo unspecified) 19.5%
CC(Sc1nc2ccccc2[nH]1)C(=O)O (stereo unspecified) 4.99%
COc1ccc(-n2nc(N)c3c(=O)oc(N(C)C)nc32)cc1 3.39%
O=C(O)CN1C(=O)SC(Nc2ccccc2)C1=O (stereo unspecified) 15.1%
COC(=O)c1cccc(CN2C(=O)SC(Nc3ccc(C)cc3)C2=O)c1 (stereo unspecified) 2.69%
COC(=O)c1cccc(CN2C(=O)SC(Nc3ccccc3)C2=O)c1 (stereo unspecified) 2.34%
Cc1ccc(NC2SC(=O)N(Cc3cccc(C(=O)O)c3)C2=O)c(C)c1 (stereo unspecified) -1%
Cc1ccc(N(CC(N)=O)C2SC(=O)N(Cc3ccccc3)C2=O)cc1 (stereo unspecified) 8.98%
NC(=O)CN(c1ccccc1)C1SC(=O)N(Cc2ccccc2)C1=O (stereo unspecified) -3.19%
O=C1Nc2ccccc2S/C1=C/c1cccs1 4.97%
CCCCCCOc1cccc(N)c1 -6.2%
COc1ccc(S(=O)(=O)N(CC(=O)N/N=C/c2cccs2)c2cc(C)cc(C)c2)cc1OC -9.62%
Cc1ccc(O)c(CNn2cnnc2)c1 -3.08%
C/C(=N\O)c1oc2ccc3c(C)cc(=O)oc3c2c1C 2.81%
COc1nc(N(CC(N)=O)S(=O)(=O)c2ccccc2)nc(C)c1Cl -8.61%
Cc1ccc(-n2nnnc2CN2CCCCC2)cc1 -0.54%
COC(=O)c1scc(C)c1N/N=C(\C)c1cc(F)c(Cl)cc1F -1.99%
Cn1ncc(Cl)c1C(=O)N/N=C/c1cc2c(cc1[N+](=O)[O-])OCO2 10.6%
CCCc1ncc(C(O)c2ccc(OC)cc2)n1C (stereo unspecified) -6.37%
Cc1ccc(Oc2ccc(NC(=O)CSc3n[nH]c(N)n3)cc2)cc1 -7.16%
Cc1ccc(CNC(=O)CSc2n[nH]c(N)n2)cc1 16.9%
Cc1ccc(NC(=O)CN(C)C(=O)CSc2nc(C)cs2)cc1 -4.97%
Cc1ccc(NC(=O)CN(C)C(=O)CSc2nc3ccccc3o2)cc1 3.63%
CCn1ncc(/C=N\NC(=O)c2ccc3c(c2)c(C)c(C)n3Cc2ccccc2)c1C 8%
Cc1c(C(=O)N2CCN(Cc3ccc4c(c3)OCO4)CC2)cccc1[N+](=O)[O-] 11.8%
COc1ccc(Nc2nc(C(=O)N3CCc4cc(OC)c(OC)cc4C3)cs2)cc1 -3.32%
COc1ccc(NC(=O)COC(=O)c2ccco2)c([N+](=O)[O-])c1 -7.81%
CN(Cc1cnccn1)C(=O)CC1C(=O)NCCN1Cc1c(F)cccc1Cl (stereo unspecified) 4.09%
CCCCc1ccc(NC(=O)C(C)CC)cc1 (stereo unspecified) 4.63%
CCCCc1ccc(NC(=O)N[C@@H](C)C(=O)O)cc1 -2.39%
CCc1ccc(C(=O)NC(C(=O)O)C(C)C)cc1 (stereo unspecified) 56.2%
CCCCCOc1ccc(C(=O)NC(C(=O)O)C(C)C)cc1 (stereo unspecified) 46.7%
CCc1ccc(NC(=O)N[C@H](C(=O)O)C(C)CC)cc1 (stereo partly specified) -1.8%
CCCCc1ccc(NC(=O)N[C@@H](CC(C)C)C(=O)O)cc1 -4.28%
CC(C)(C)NC(=O)CN(Cc1ccc(F)cc1)C(=O)Cn1nnc(-c2ccc(F)cc2)n1 2.63%
Cc1cccc(OCCCOc2cccc3cccnc23)c1C -0.78%
C[C@@H](C(=O)N1CCN(C(=O)OC(C)(C)C)CC1)n1cc(CCC(=O)O)nn1 3.71%
Cc1ccc(SCCn2nc(C(=O)O)c3ccccc3c2=O)cc1 11.2%
Cc1cccc(NS(=O)(=O)c2ccc3c(c2)NC(=O)CC(=O)N3)c1 0.82%
CCOc1ccccc1NC(=O)c1c(NC(=O)CCC(=O)O)sc2c1CCCCC2 3.19%
CCOC(=O)c1ccc(NC(=O)c2c(NC(=O)CCC(=O)O)sc3c2CCCCC3)cc1 4.02%
COc1ccc(NC(=O)c2c(NC(=O)CCC(=O)O)sc3c2CCCCC3)cc1 46%
COc1ccccc1NC(=O)c1c(NC(=O)CCC(=O)O)sc2c1CCCCC2 12%
O=C(Nc1sc2c(c1C(=O)O)CCCCC2)c1ccccc1 54.2%
Cc1ccccc1C(=O)Nc1sc2c(c1C(=O)O)CCC2 25.7%
O=C(NCCC(c1ccccc1)c1ccccc1)c1cnccn1 -1.23%
COc1ccc(C)cc1NC(=O)C(OC(=O)CNC(=O)c1ccc(Br)cc1)c1ccccc1 (stereo unspecified) -14.5%
CN(C)S(=O)(=O)c1ccc(NC(=O)Cn2ccsc2=N)cc1 0.8%
c1ccc(-c2nc(NCC3CCCO3)c3oc4ccccc4c3n2)cc1 (stereo unspecified) -4.77%
Cc1noc(C)c1COc1ccc(C(=O)OCC(=O)Nc2ccc3c(c2)OCO3)cc1 4.59%
COc1ccc2[nH]c(C)c(CCNC(=S)Nc3ccc(F)cc3)c2c1 -5.1%
O=C(Cn1cc2c(n1)CCCC2)N1CCc2ccccc21 3.11%
COc1ccccc1N1CC(C)C(=O)NC1=S (stereo unspecified) 8%
Cc1ccccc1C(=O)NC(=S)NCC(=O)c1ccccc1 0.75%
Cc1ccccc1C(=O)NCC(=O)NNC(=S)NC(=O)c1ccccc1C 63.2%
Cc1ccccc1C(=O)NNC(=S)NC(=O)c1cccnc1 80.7%
Cc1onc(-c2ccccc2)c1C(=O)NC(=S)NNC(=O)c1ccc(O)cc1 14.3%
Cc1ccccc1C(=O)NNC(=S)NC(=O)c1ccc(Cl)cc1Cl 90.7%
Cc1onc(-c2ccccc2)c1C(=O)NNC(=S)NC(=O)c1ccc(Br)cc1 44.1%
Cc1ccc(NC(=O)CN(c2ccccc2)S(=O)(=O)N(C)C)cc1 -5.3%
CCOC(=O)c1cnc2c(C(F)(F)F)cccc2c1N1CCOCC1 6.02%
C/C(CC(=O)N(C(C)C)C(C)C)=N\NC(=O)COc1ccc(Cl)cc1Cl 7.13%
Cc1ccc(C(=O)Nc2ccc3cn[nH]c3c2)cc1S(=O)(=O)N1CCCCC1 4.67%
CCOC(=O)NC(=O)CSc1nnnn1-c1ccccc1 0.74%
